Calls of active or inactive are those of the source.
Legend:
[1] = E. coli DRC41 culture turbidity changes, primary screen, E. coli filamentation inducer project, strain DRC41, OD650, 48 h (AID 1152);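 also: E. coli MC1000 strain DRC41 lacking acrAB efflux pump and sulA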; conditions: E. coli DRC41 (acrAB sulA), higher = more signal, called active from +8 up or from −8 down
[2] = small-molecule binders of probe aLefty1, primary screen, biochemical, small-molecule microarray, 635/667 nm fluorescence (AID 1153); conditions: higher = more signal;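 also: score merges spot fluorescence with signal-to-noise ratio from the scanned slide images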
[3] = PSAC antagonists in infected red cells, primary screen, cell-based, P. falciparum Indochina, OD700, 1 h (AID 1154); conditions: P. falciparum Indochina infected RBC osmotic lysis, higher = more signal, called active from +8 up or from −8 down
[4] = PSAC antagonists in infected red cells, primary screen, cell-based, P. falciparum Indochina, OD700, 2 h (AID 1155);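 also: lysis reports solute entry through the parasite surface anion channel PSAC; channel blockers reduce lysis of infected cells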; conditions: P. falciparum Indochina infected erythrocytes, osmotic lysis OD700; higher = more signal, called active from +8 up or from −8 down
[5] = osmotic lysis modulators in infected erythrocytes, primary screen, PSAC antagonist project, cell-based, P. falciparum Indochina, OD700, 3 h (AID 1156); conditions: higher = more signal, called active from +8 up or from −8 down
[6] = PSAC antagonists in infected red cells, primary screen, cell-based, P. falciparum Indochina, OD700, 18 h (AID 1157); conditions: P. falciparum Indochina infected erythrocytes, osmotic lysis OD700, 18 h; higher = more signal, called active from +8 up or from −8 down
[7] = modulators of S6 phosphorylation in cells, primary screen, cell-based, A549, cytoblot, luminescence, serum-stimulated (AID 1158); conditions: A549 phospho-S6 cytoblot, 5 h, higher = more signal;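 also: serum-stimulated A549 lung adenocarcinoma cells; signal is phosphorylated S6 detected by cytoblot immunostaining with HRP secondary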
[8] = biological target: NADPH oxidase 2 (Homo sapiens) (UniProt P04839); assay: NOX2-dependent H2O2 signal modulators, primary screen, NOX inhibitor project, cell-based, HEK293-NOX2, PMA-stimulated, Amplex Red fluorescence (AID 1159); conditions: 45 min, higher = more signal, called active from +8 up or from −8 down; also: test concentration not given here
[9] = biological target: NADPH oxidase 4 (Homo sapiens) (UniProt Q9NPH5); assay: NOX4-dependent H2O2 signal modulators, primary screen, NOX inhibitor project, cell-based, HEK293-NOX4, tetracycline-induced, Amplex Red fluorescence (AID 1160); conditions: 45 min, higher = more signal, called active from +8 up or from −8 down
[10] = biological target: NADPH oxidase 5 (Homo sapiens) (UniProt Q96PH1); assay: NOX5-dependent H2O2 signal modulators, primary screen, NOX inhibitor project, cell-based, HEK293-NOX5, Amplex Red fluorescence (AID 1161); conditions: HEK293-NOX5, ionomycin, 45 min, higher = more signal
Chain of NADPH oxidase 5 (Homo sapiens) (Q96PH1 whole entry, looked up): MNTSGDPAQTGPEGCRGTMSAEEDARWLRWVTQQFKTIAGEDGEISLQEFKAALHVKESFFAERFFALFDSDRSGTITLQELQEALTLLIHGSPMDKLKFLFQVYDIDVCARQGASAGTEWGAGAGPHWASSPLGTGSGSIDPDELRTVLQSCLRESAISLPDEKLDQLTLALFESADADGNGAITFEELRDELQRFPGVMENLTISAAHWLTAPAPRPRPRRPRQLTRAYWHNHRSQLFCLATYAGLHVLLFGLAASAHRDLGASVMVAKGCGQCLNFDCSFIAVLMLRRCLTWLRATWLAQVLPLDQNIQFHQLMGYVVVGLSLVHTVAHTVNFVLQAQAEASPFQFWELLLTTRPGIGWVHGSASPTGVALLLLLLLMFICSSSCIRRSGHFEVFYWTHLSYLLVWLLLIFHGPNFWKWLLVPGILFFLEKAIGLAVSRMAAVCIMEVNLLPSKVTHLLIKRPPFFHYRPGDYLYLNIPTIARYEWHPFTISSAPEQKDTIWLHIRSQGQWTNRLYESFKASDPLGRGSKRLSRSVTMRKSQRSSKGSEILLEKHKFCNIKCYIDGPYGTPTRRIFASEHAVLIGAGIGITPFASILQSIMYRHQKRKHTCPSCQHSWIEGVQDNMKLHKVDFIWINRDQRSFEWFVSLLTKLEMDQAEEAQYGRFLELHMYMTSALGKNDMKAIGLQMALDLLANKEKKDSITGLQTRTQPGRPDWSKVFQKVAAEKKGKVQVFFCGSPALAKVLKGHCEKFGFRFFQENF

Chain of NADPH oxidase 2 (Homo sapiens) (P04839 whole entry, looked up): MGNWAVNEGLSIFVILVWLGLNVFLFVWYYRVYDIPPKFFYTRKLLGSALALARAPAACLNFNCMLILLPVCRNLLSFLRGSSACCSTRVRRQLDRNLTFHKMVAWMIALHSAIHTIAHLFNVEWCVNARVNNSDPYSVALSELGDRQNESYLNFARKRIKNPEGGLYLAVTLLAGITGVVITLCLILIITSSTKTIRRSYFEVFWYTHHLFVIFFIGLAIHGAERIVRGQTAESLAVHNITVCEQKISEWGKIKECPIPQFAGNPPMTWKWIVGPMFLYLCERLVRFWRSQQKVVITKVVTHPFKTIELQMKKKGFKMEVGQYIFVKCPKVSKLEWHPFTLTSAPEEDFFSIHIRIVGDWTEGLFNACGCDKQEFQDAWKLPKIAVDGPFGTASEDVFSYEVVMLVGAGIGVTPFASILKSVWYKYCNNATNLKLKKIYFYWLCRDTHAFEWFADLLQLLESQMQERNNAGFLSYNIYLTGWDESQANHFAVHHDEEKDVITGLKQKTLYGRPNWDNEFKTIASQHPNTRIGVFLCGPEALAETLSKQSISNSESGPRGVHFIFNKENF
Chain of NADPH oxidase 4 (Homo sapiens) (Q9NPH5 whole entry, looked up): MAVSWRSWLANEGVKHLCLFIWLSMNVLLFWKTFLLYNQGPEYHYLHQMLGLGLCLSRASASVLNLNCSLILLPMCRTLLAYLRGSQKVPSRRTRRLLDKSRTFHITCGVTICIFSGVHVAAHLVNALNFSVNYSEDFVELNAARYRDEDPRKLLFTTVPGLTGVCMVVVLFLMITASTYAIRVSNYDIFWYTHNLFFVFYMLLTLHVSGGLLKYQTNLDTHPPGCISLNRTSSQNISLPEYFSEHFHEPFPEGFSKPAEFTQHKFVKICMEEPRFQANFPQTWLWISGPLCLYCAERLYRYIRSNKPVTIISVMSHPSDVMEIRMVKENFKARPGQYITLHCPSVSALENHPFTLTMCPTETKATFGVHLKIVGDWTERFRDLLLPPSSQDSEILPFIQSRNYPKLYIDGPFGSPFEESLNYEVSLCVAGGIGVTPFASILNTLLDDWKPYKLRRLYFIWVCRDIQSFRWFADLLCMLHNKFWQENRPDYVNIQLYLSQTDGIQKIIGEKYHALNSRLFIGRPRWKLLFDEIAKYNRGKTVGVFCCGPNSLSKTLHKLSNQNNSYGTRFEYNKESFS

SMILES	z-score [1]	composite z-score [2]	z-score [3]	z-score [4]	z-score [5]	z-score [6]	z-score [7]	z-score [8]	z-score [9]	z-score [10]
CC[C@@H](c1ccccc1)n1c(=O)n2n(c1=O)[C@H]1[C@H](O)[C@@H]3O[C@@H]3C(=NOCC=C(C)CCC=C(C)C)[C@H]1CC2	-1.15 (inactive)	-0.241	1.27 (inactive)	0.719 (inactive)	0.0313 (inactive)	0.355 (inactive)	-0.45	2.38 (inactive)	-1.85 (inactive)	-1.35
COCCNC(=O)OCC1CCCC2(CC(OC(=O)NCCc3ccc(F)cc3)CC(CCC(=O)N[C@@H](C)C(=O)OC)O2)O1 (stereo not given in full)	0.622 (inactive)	0.0547	-0.577 (inactive)	-0.61 (inactive)	0.958 (inactive)	0.565 (inactive)	0.672	0.769 (inactive)	0.948 (inactive)	0.232
CC(C)(C)OC(=O)CC[C@]1(C(N)=O)COC(c2ccc(OCCCO)cc2)=N1	0.311 (inactive)	0.802	0.75 (inactive)	-0.267 (inactive)	0.295 (inactive)	0.0515 (inactive)	-0.777	0.381 (inactive)	-0.585 (inactive)	0.612
COCCCNC(=O)[C@]1(CCC(=O)OC(C)(C)C)N=C(c2ccc(OCCCO)cc2)O[C@@H]1c1ccccc1N=[N+]=[N-]	0.734 (inactive)	0.483	32.7 (active)	29.9 (active)	4.05 (inactive)	7.68 (inactive)	0.0838	-2.44 (inactive)	1.59 (inactive)	-2.19
C#CCCCON=C1C[C@@H](O)[C@@H](O)[C@@H]2[C@@H]3C(=O)N(c4cccc(Oc5ccccc5)c4)C(=O)[C@@H]3CC[C@@H]12	-0.164 (inactive)	-0.0929	2.87 (inactive)	1.29 (inactive)	1.24 (inactive)	0.354 (inactive)	-0.512	-2.13 (inactive)	-0.598 (inactive)	-0.786
O=C1[C@H]2[C@H]3[C@H](O)[C@H](O)CC(=NOCc4ccccc4)[C@@H]3CC[C@H]2C(=O)N1Cc1ccccc1	0.569 (inactive)	-0.147	0.124 (inactive)	0.321 (inactive)	0.0319 (inactive)	0.627 (inactive)	-0.618	-0.85 (inactive)	0.433 (inactive)	0.326
CCOC(=O)C1=CC[C@H]2C(=O)N(CC)C(=O)[C@@H]12	-0.457 (inactive)	-0.0412	1.09 (inactive)	1.21 (inactive)	0.253 (inactive)	0.804 (inactive)	-0.45	-0.0988 (inactive)	0.484 (inactive)	0.829
Cn1cccc1C(O)C1C=CC2C(=O)NC(=O)C2N1Nc1ccccn1 (stereo not given)	-1.07 (inactive)	-0.289	2.33 (inactive)	2.41 (inactive)	0.801 (inactive)	1.49 (inactive)	-1.14	-2.54 (inactive)	-4.94 (inactive)	-5.28
NC(=O)NCC#Cc1ccc2c(c1)[C@]1(C(=O)N2)[C@H](c2ccc(O)cc2)N2[C@H](c3ccccc3)[C@H](c3ccccc3)OC(=O)[C@H]2[C@@H]1C(=O)N1CCCCCCC1	-0.403 (inactive)	2.04	0.578 (inactive)	-0.175 (inactive)	0.35 (inactive)	0.197 (inactive)	0.0459	1.71 (inactive)	0.802 (inactive)	1.2
CCOC(=O)C[C@H]1[C@H](OC(=O)c2ccc(C(=O)c3ccccc3)cc2)[C@@H](NC(=O)c2ccc(-c3ccccc3)cc2)c2cc(OCCCO)ccc2N1C(=O)c1ccc2ccccc2n1	2.25 (inactive)	-0.118	5.21 (inactive)	0.485 (inactive)	0.464 (inactive)	0.407 (inactive)	0.756	-1.46 (inactive)	0.424 (inactive)	0.216
CC(CCN1CCc2nc(-c3ccccc3)c(-c3ccccc3)cc2C1)=NOC(C)CN1CCCCc2nc(C)c(C)cc21 (stereo not given)	-0.934 (inactive)	-0.106	1.08 (inactive)	-0.198 (inactive)	0.281 (inactive)	0.343 (inactive)	-0.0953	-0.839 (inactive)	0.405 (inactive)	0.108
COc1ccc(O[C@H]2C=C[C@@H](c3ccccc3)O[C@@H]2COC(=O)CCC(C)=NO[C@H](C)c2cn([C@@H]3COC[C@H]3O)nn2)cc1	0.451 (inactive)	-0.0501	5.05 (inactive)	0.0624 (inactive)	1.63 (inactive)	-0.908 (inactive)	0.607	-4.13 (inactive)	-0.691 (inactive)	-4.98
COC(=O)[C@H]1COC(c2ccc(OCCCO)cc2)=N1	-0.13 (inactive)	0.245	22.4 (active)	5.33 (inactive)	0.0031 (inactive)	0.642 (inactive)	-0.0797	-0.257 (inactive)	0.172 (inactive)	-0.663
CC(C)C[C@@H]1NC(=O)[C@H]2C[C@@H](C(=O)NCCCCCCN(C)C)[C@@H](c3cccc(OCCO)c3)N2C1=O	-0.054 (inactive)	0.0816	4.3 (inactive)	0.594 (inactive)	1.04 (inactive)	0.154 (inactive)	0.0695	1.77 (inactive)	1.07 (inactive)	1.84
CCOC(=O)CCN1C(=O)[C@H]2[C@H]3[C@H](O)[C@H](O)CC(=O)[C@H]3CC[C@H]2C1=O	-1.98 (inactive)	-0.0984	-0.062 (inactive)	-0.426 (inactive)	-0.451 (inactive)	-1.42 (inactive)	1.11	-0.513 (inactive)	0.947 (inactive)	-0.00675
C[C@@H](c1ccccc1)N1C(=O)[C@H]2[C@H]3[C@H](O)[C@H](O)CC(=NNC(=O)OCc4ccccc4)[C@H]3CC[C@H]2C1=O	0.645 (inactive)	0.107	3.27 (inactive)	1.03 (inactive)	0.0197 (inactive)	0.0072 (inactive)	0.296	0.982 (inactive)	1.08 (inactive)	0.412
CC(C)=CCCC(C)=CCON=C1[C@H]2CCn3c(=O)n(C)c(=O)n3[C@H]2[C@H](O)[C@@H]2O[C@H]12	0.459 (inactive)	-0.115	0.306 (inactive)	0.197 (inactive)	0.0128 (inactive)	0.0078 (inactive)	-0.48	-2.6 (inactive)	0.0699 (inactive)	0.43
C=CCNC(=O)[C@H]1[C@@H]2C(=O)O[C@@H](c3ccccc3)[C@@H](c3ccccc3)N2[C@@H](c2ccc(O)cc2)[C@]12C(=O)N(C(=O)OCCOC)c1ccc(C#CC3=CCCCC3)cc12	-0.383 (inactive)	1.81	1.65 (inactive)	0.929 (inactive)	0.0207 (inactive)	0.506 (inactive)	-0.25	1.96 (inactive)	-0.149 (inactive)	1.47
CC(CCN1CCCCc2nc(C)c(C)cc21)=NOC(C)CN1CCCc2nc(C)c(C)cc21 (stereo not given)	-1.7 (inactive)	0.79	1.6 (inactive)	0.549 (inactive)	-0.19 (inactive)	0.488 (inactive)	-0.569	-1 (inactive)	0.11 (inactive)	-1.79
COc1ccc(O[C@H]2C=C[C@@H](c3ccccc3)O[C@@H]2COC(=O)N2CCCCC2)cc1	0.309 (inactive)	0.174	2 (inactive)	-0.213 (inactive)	-0.0257 (inactive)	-0.169 (inactive)	-0.428	-0.138 (inactive)	0.334 (inactive)	-1.71
CC(=O)OC[C@H]1O[C@H](CCON=C(C)CCN2CCc3nc(-c4ccccc4)c(-c4ccccc4)cc3C2)C=C[C@@H]1OC(C)=O	-0.132 (inactive)	0.0446	2.65 (inactive)	0.452 (inactive)	0.676 (inactive)	0.148 (inactive)	-0.166	-2.87 (inactive)	-0.455 (inactive)	-2.78
COCCOC(=O)N1C(=O)[C@@]2(c3cc(C#Cc4ccc(OC)cc4)ccc31)[C@H](c1ccc(O)cc1)N1[C@H](c3ccccc3)[C@H](c3ccccc3)OC(=O)[C@H]1[C@@H]2C(N)=O	0.0372 (inactive)	-0.303	6.02 (inactive)	1.5 (inactive)	-0.407 (inactive)	0.954 (inactive)	-0.0604	0.782 (inactive)	0.689 (inactive)	0.305
Cc1cc2c(nc1C)CCCN2CC(C)ON=C1[C@H]2CCn3c(=O)n(-c4ccccc4)c(=O)n3[C@H]2[C@H](O)[C@@H]2O[C@H]12 (stereo not given in full)	-1.46 (inactive)	0.0037	1.21 (inactive)	0.283 (inactive)	1.27 (inactive)	0.513 (inactive)	-0.415	-0.435 (inactive)	-0.00359 (inactive)	-0.832
CC(C)NC(=O)[C@@]1(c2ccc([N+](=O)[O-])cc2)CC(=O)N(CC23CC4CC(CC(C4)C2)C3)[C@@H]1c1ccc(CO)cc1I	-0.805 (inactive)	0.167	18.8 (active)	5.45 (inactive)	1.59 (inactive)	1.28 (inactive)	0.018	2.19 (inactive)	0.215 (inactive)	1.35
CO[C@@H]1COC(=O)CC=C[C@@H](C)[C@@H]2C=C[C@H](O)[C@@H](COC(=O)[C@H](C)NC(=O)CC=C[C@H]1C)O2	0.457 (inactive)	-0.626	-0.761 (inactive)	-1.27 (inactive)	0.564 (inactive)	-2.4 (inactive)	-0.309	-0.573 (inactive)	0.165 (inactive)	0.605
